Test results published in the supplement of paper PMC10849652.
Targets with a hit are over-represented here; the source holds about 7,900 in all. About 0.6% of all pairs of compound and target were hits. Values without a mark were called inactive.

Legend:
Test in all cases: log2 fold change, soluble protein after heating vs DMSO (PISA); higher = thermal stabilisation; K562 cells, 10 uM, 30 min; active = over 0.2 and 3.5 SD of the protein, either way, in both replicates (recomputed)
bafetinib = compound: Cc1ccc(NC(=O)c2ccc(CN3CC[C@H](N(C)C)C3)c(C(F)(F)F)c2)cc1Nc1nccc(-c2cncnc2)n1 [bafetinib]
How it was run: (§1)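 K562 cells at 2×10^6 cells/mL were given 10 μM compound for 30 min. Aliquots then went through 3 min of heating across 48°C-58°C, were pooled, and were extracted in PBS with 0.5% NP-40 at 4°C, and the supernatant after 21,000xg for 90 min was quantified by TMTpro 16plex LC-MS/MS with channel sums equalised. Thermal stability relative to control samples, from duplicates, is given as log2 fold change.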

[1] = compound: Cc1cccc(CC(=O)N2CCc3c2ccc(-c2cn(C)c4ncnc(N)c24)c3F)n1
How it was run: as §1

nilotinib = compound: Cc1cn(-c2cc(NC(=O)c3ccc(C)c(Nc4nccc(-c5cccnc5)n4)c3)cc(C(F)(F)F)c2)cn1 [nilotinib]
How it was run: as §1

[2] = compound: Cc1nc(Nc2n[nH]c3c2CN(C(=O)N[C@H](CN(C)C)c2ccccc2)C3(C)C)c2sccc2n1
How it was run: as §1

dasatinib = compound: Cc1nc(Nc2ncc(C(=O)Nc3c(C)cccc3Cl)s2)cc(N2CCN(CCO)CC2)n1 [dasatinib]
How it was run: as §1

[3] = compound: Cc1ncc(-c2ccnc(Nc3ccc(S(C)(=O)=O)cc3)n2)n1C(C)C
How it was run: as §1

[4] = compound: Cn1cc(-c2ccc3c(c2)CCN3C(=O)Cc2cccc(C(F)(F)F)c2)c2c(N)ncnc21
How it was run: as §1

[5] = compound: Cn1cc(-c2ccc3nnc(C(F)(F)c4ccc5ncccc5c4)n3n2)cn1
How it was run: as §1

tipifarnib = compound: Cn1cncc1[C@@](N)(c1ccc(Cl)cc1)c1ccc2c(c1)c(-c1cccc(Cl)c1)cc(=O)n2C [tipifarnib]
How it was run: as §1

mubritinib = compound: FC(F)(F)c1ccc(/C=C/c2nc(COc3ccc(CCCCn4ccnn4)cc3)co2)cc1 [mubritinib]
How it was run: as §1

[6] = compound: NC(=O)Nc1cc(-c2cccc(F)c2)sc1C(=O)N[C@H]1CCCNC1
How it was run: as §1

[7] = compound: NC(=O)c1cnc(N[C@@H]2CCCC[C@@H]2N)nc1Nc1cccc(-n2nccn2)c1
How it was run: as §1

[8] = compound: NC1(c2ccc(-c3nc4ccn5c(=O)[nH]nc5c4cc3-c3ccccc3)cc2)CCC1
How it was run: as §1

[9] = compound: NCC(=O)Nc1ccc(-n2nc(C(F)(F)F)cc2-c2ccc3c(ccc4ccccc43)c2)cc1
How it was run: as §1

entinostat = compound: Nc1ccccc1NC(=O)c1ccc(CNC(=O)OCc2cccnc2)cc1 [entinostat]
How it was run: as §1

vorinostat = compound: O=C(CCCCCCC(=O)Nc1ccccc1)NO [vorinostat]
How it was run: as §1

citarinostat = compound: O=C(CCCCCCNC(=O)c1cnc(N(c2ccccc2)c2ccccc2Cl)nc1)NO [citarinostat]
How it was run: as §1

silmitasertib = compound: O=C(O)c1ccc2c(c1)nc(Nc1cccc(Cl)c1)c1ccncc12 [silmitasertib]
How it was run: as §1

[10] = compound: O=C1NC(=O)C(c2cnc3ccccn23)=C1c1cn2c3c(cc(F)cc13)CN(C(=O)N1CCCCC1)CC2
How it was run: as §1

[11] = compound: c1cc(OCCN2CCCCC2)cc(-c2n[nH]c3ccc(-c4nnc[nH]4)cc23)c1
How it was run: as §1

Chain of UniProt Q8N4A0 (Q8N4A0 whole entry, looked up): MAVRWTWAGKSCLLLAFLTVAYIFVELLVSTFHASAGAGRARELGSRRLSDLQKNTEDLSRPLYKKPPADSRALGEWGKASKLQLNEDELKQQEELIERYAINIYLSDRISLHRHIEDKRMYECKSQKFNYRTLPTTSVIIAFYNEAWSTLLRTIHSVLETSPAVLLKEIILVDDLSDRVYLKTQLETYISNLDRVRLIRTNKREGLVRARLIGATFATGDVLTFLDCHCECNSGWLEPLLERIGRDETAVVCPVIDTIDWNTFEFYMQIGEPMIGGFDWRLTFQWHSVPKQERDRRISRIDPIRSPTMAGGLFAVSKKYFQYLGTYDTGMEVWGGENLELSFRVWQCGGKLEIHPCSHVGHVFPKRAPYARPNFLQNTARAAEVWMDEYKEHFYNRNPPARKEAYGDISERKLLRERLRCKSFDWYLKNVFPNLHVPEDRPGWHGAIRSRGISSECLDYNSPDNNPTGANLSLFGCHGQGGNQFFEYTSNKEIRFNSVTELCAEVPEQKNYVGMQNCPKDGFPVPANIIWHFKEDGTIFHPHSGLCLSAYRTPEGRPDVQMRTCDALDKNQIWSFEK
Chain of UniProt P21333 (P21333 whole entry, looked up): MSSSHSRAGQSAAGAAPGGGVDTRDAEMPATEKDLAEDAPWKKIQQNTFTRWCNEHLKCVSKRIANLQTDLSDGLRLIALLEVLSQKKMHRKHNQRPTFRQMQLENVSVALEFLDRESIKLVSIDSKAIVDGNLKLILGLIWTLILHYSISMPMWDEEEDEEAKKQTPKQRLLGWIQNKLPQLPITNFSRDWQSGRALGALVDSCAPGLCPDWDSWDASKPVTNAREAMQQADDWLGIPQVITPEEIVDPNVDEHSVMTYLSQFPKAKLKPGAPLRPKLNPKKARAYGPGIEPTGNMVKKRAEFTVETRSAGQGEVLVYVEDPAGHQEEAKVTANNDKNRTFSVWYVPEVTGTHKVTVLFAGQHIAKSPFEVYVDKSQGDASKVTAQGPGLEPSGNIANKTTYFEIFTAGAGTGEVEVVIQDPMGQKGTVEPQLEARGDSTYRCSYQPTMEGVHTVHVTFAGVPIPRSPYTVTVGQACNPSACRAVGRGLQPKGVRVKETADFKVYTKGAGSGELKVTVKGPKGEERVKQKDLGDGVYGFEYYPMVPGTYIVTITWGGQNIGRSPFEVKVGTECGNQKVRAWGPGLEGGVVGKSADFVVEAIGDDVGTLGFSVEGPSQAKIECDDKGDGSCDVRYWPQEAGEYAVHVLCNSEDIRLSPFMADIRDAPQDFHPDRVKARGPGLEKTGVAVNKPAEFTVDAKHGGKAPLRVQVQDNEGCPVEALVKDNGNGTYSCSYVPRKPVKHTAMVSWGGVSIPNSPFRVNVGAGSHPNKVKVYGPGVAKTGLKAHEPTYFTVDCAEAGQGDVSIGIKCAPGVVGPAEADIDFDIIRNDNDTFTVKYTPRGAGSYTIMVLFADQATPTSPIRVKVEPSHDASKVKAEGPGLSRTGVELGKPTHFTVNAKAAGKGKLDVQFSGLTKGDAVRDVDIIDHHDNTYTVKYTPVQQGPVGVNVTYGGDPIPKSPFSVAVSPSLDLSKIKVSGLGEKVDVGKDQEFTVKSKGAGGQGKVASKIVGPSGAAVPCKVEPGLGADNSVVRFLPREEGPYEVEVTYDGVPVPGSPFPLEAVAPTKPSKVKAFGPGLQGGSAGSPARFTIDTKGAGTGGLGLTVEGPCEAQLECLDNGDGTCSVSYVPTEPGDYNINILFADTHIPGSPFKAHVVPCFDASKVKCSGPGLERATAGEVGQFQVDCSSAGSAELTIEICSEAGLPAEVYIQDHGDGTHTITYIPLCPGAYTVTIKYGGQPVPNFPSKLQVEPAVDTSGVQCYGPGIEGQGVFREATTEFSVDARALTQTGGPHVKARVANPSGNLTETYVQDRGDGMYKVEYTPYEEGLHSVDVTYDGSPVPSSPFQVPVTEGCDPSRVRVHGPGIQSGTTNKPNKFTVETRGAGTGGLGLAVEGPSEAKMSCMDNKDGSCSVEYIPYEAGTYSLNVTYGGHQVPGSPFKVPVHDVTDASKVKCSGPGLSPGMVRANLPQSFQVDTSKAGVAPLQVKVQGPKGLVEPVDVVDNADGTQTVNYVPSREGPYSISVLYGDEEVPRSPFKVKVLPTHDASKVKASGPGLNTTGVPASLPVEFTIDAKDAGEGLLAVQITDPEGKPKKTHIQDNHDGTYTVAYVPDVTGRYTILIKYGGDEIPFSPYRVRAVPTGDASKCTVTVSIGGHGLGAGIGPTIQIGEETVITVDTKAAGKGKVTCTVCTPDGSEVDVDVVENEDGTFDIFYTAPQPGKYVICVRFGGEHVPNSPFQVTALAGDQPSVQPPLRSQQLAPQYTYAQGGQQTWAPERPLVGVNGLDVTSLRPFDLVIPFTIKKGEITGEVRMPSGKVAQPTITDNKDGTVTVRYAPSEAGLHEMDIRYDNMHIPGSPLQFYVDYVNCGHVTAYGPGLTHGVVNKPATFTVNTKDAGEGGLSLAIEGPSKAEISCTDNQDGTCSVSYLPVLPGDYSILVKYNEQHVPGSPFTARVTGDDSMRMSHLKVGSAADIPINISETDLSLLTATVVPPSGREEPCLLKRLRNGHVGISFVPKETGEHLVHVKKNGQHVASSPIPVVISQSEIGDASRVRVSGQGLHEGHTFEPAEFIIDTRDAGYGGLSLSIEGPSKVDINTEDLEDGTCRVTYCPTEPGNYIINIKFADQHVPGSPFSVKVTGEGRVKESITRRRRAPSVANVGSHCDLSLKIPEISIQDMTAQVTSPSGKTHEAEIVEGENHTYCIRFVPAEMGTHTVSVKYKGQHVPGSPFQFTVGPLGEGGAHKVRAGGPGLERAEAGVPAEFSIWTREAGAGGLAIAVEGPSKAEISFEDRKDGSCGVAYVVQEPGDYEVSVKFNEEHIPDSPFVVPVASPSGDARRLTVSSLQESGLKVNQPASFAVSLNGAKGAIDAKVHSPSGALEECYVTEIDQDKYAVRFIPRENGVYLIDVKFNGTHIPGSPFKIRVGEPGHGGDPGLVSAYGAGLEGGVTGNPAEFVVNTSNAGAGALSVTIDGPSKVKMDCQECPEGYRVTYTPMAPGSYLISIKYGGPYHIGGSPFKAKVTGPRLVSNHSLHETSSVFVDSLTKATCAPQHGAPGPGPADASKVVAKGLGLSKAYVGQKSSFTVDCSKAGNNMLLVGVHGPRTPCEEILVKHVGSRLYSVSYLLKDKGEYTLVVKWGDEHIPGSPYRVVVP
Chain of UniProt Q7Z4H3 (Q7Z4H3 whole entry, looked up): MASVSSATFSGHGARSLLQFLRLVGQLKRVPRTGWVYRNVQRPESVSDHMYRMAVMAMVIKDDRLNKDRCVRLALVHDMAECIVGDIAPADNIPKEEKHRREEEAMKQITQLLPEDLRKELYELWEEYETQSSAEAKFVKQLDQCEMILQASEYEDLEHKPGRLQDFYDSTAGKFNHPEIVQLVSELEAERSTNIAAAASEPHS
Chain of UniProt P52789 (P52789 whole entry, looked up): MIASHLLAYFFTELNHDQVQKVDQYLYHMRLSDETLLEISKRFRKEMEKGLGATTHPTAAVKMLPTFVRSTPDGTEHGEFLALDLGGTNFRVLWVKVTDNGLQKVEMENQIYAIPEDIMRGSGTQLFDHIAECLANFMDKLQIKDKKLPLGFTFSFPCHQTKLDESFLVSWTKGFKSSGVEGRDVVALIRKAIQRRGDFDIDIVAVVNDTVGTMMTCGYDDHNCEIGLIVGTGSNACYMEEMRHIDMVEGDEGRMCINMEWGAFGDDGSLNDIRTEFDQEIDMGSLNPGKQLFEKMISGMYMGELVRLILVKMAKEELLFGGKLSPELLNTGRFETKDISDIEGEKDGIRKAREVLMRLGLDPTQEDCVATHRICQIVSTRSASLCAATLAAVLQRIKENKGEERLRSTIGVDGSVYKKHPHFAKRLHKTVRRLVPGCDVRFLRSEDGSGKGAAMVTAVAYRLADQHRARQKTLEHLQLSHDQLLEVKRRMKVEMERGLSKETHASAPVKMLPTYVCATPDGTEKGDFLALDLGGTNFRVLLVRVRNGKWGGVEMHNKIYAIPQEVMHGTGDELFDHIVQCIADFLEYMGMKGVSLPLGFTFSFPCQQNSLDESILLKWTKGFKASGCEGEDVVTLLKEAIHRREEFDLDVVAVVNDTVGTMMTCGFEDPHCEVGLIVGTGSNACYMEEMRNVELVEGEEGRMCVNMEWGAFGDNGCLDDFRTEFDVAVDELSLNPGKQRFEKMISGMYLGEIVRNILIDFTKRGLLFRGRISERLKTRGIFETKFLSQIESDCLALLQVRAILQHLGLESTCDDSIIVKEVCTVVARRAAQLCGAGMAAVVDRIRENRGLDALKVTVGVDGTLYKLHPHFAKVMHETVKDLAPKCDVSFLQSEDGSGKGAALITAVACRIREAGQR
Chain of UniProt Q96HJ9 (Q96HJ9 whole entry, looked up): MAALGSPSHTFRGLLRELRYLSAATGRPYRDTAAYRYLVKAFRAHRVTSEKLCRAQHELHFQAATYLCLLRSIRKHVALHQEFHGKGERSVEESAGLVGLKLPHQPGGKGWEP
Chain of UniProt Q9Y3D6 (Q9Y3D6 whole entry, looked up): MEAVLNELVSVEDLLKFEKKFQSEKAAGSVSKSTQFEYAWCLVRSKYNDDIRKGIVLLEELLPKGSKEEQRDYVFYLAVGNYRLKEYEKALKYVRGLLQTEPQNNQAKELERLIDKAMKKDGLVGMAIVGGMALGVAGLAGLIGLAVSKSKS
Chain of UniProt Q9Y680 (Q9Y680 whole entry, looked up): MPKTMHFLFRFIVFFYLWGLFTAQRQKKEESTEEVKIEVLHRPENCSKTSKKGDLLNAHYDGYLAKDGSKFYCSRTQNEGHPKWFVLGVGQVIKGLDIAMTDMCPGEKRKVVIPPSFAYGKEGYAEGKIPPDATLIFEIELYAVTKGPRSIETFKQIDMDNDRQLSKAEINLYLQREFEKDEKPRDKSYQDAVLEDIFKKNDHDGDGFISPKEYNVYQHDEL

Target | log2 fold change (bafetinib) | log2 fold change [1] | log2 fold change (nilotinib) | log2 fold change [2] | log2 fold change (dasatinib) | log2 fold change [3] | log2 fold change [4] | log2 fold change [5] | log2 fold change (tipifarnib) | log2 fold change (mubritinib) | log2 fold change [6] | log2 fold change [7] | log2 fold change [8] | log2 fold change [9] | log2 fold change (entinostat) | log2 fold change (vorinostat) | log2 fold change (citarinostat) | log2 fold change (silmitasertib) | log2 fold change [10] | log2 fold change [11]
HMGN2 (UniProt P05204) | -0.013 | -0.189 | -0.025 | 0.022 | 0.053 | 0 | -0.025 | 0.04 | 0.079 | 0.021 | 0.071 | 0.07 | 0.139 | 0.027 | -0.092 | -0.225 | -0.129 | 0.02 | 0.067 | 0.151
FBXO7 (UniProt Q9Y3I1) | -0.026 | -0.006 | 0.003 | 0.059 | -0.102 | 0 | 0.065 | -0.002 | 0.072 | 0.07 | 0.061 | -0.052 | -0.077 | -0.044 | 0.038 | 0.097 | 0.013 | 0.031 | -0.026 | -0.052
GNS (UniProt P15586) | -0.156 | -0.002 | 0.003 | 0.037 | 0.006 | -0.033 | 0.008 | -0.028 | 0.02 | -0.004 | 0.002 | 0 | -0.109 | 0.01 | -0.006 | -0.036 | 0.019 | -0.026 | -0.049 | 0.003
FIS1 (UniProt Q9Y3D6) | -0.087 | -0.034 | 0.041 | -0.002 | -0.044 | 0.007 | 0.111 | 0.07 | -0.024 | 0.053 | -0.013 | 0.075 | 0.002 | 0.133 | -0.004 | -0.027 | 0.051 | -0.017 | -0.03 | -0.006
FLNA (UniProt P21333) | 0.011 | 0.059 | -0.056 | -0.025 | -0.158 | 0.059 | -0.053 | 0.007 | -0.176 | 0.112 | -0.069 | -0.069 | -0.093 | -0.072 | 0.042 | 0.061 | 0.062 | 0.11 | -0.002 | -0.032
HP1BP3 (UniProt Q5SSJ5) | 0.017 | -0.082 | 0.055 | -0.008 | 0.009 | 0.125 | -0.045 | -0.087 | 0.028 | 0.026 | 0.026 | -0.057 | 0.043 | -0.034 | 0.025 | 0.132 | 0.113 | -0.048 | 0.067 | -0.023
HEXA (UniProt P06865) | -0.491 (active) | -0.023 | -0.001 | 0.017 | 0.016 | -0.036 | -0.003 | 0.006 | 0.044 | 0.023 | -0.025 | -0.06 | -0.156 | 0.006 | -0.028 | -0.02 | 0.056 | -0.013 | -0.037 | -0.022
HDGFL2 (UniProt Q7Z4V5) | -0.017 | -0.013 | -0.007 | -0.061 | 0.035 | -0.029 | -0.018 | -0.048 | 0.032 | 0.098 | -0.273 (active) | -0.05 | -0.022 | -0.052 | -0.139 | 0.024 | -0.032 | 0.033 | -0.093 | -0.018
FMC1 (UniProt Q96HJ9) | -0.128 | -0.026 | 0.009 | 0.045 | 0.006 | -0.012 | -0.006 | 0.009 | 0.035 | 0.016 | 0.01 | -0.044 | -0.011 | 0.013 | -0.042 | -0.054 | 0.044 | 0.006 | -0.012 | -0.053
HDDC2 (UniProt Q7Z4H3) | -0.015 | 0.039 | 0.057 | -0.005 | -0.01 | -0.003 | 0.069 | -0.008 | -0.091 | 0.043 | -0.013 | 0.111 | -0.005 | 0.032 | -0.03 | -0.036 | 0.032 | -0.032 | 0.029 | -0.041
FKBP7 (UniProt Q9Y680) | 0 | -0.04 | 0.055 | -0.058 | 0.064 | 0 | 0.071 | 0.012 | 0.027 | 0.031 | -0.034 | -0.017 | 0.005 | -0.037 | -0.029 | -0.017 | -0.02 | 0.079 | 0.008 | -0.097
GALNT4 (UniProt Q8N4A0) | -0.042 | -0.042 | -0.049 | 0.006 | -0.021 | 0.042 | 0.079 | -0.005 | 0.038 | 0.035 | -0.013 | -0.117 | -0.072 | -1.32 (active) | -0.064 | 0.055 | 0.009 | 0.003 | 0.051 | -0.064
FECH isoform 2 (UniProt P22830) | 0.315 | -0.125 | 0.189 | -0.04 | 0.46 | 0.134 | 0.549 | 0.248 | 0.134 | 0.034 | -0.031 | 0.171 | 0.288 | 0.021 | -0.01 | -0.228 | -0.031 | -0.035 | 0 | 0.38
HK2 (UniProt P52789) | -0.215 | 0.029 | -0.967 (active) | -0.194 | -0.106 | -0.03 | 0.022 | 0.01 | -0.01 | 0.046 | 0.003 | -0.012 | -0.059 | 0.016 | 0.022 | 0.048 | 0.046 | -0.021 | -0.065 | -0.059
FANCI (UniProt Q9NVI1) | -0.043 | 0.041 | -0.13 | 0.113 | -0.118 | -0.085 | 0.075 | 0.098 | -0.027 | 0.086 | 0.139 | -0.069 | -0.281 (active) | -0.08 | 0.083 | 0.112 | 0.099 | -0.089 | 0.033 | -0.045
